# According to PubChem BioAssay (NCATS):
# Records with an inconclusive call do not appear. Where a call stands in place of a potency, no number is given. Active and inactive are the calls of the source. Calls follow the shape of the dose curve; as a rule, active = well fitted curve in the direction sought with a large enough effect; inconclusive = small, poorly fitted or top-dose-only effect, or another doubt; inactive = no such curve, though single readings can be large; an effect the other way counts as inactive or inconclusive.
# Legend:
# [1] = qHTS of pediatric cancer cell lines to identify multiple opportunities for drug repurposing: Primary screen for RD cells (AID 1347104); settings: RD rhabdomyosarcoma viability, CellTiter-Glo luminescence, 48 h; also: potency is read from the fitted curve at half-maximal effect; nearly all actives have a fitted effect of over 55% in size
# Summary of the method: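 Plated cells (500-1,000 per well, growth media) were allowed to settle for 5 hours, treated with compound dilutions for 48 hours, then lysed with CellTiter-Glo for 15 min at room temperature before luminescence reading.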
# Furin (Homo sapiens) = Furin (Homo sapiens) (UniProt P09958); assay: Furin counterscreen qHTS for Zika virus inhibitors (AID 1347149); settings: furin enzymatic counterscreen, fluorogenic substrate; series mostly up to 114 µM;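 also: purified recombinant full-length human furin enzyme at 5 nM; fluorescence gain from furin cutting a BOC-RVRR-AMC peptide substrate over 15 min; top concentration of the series differs between compounds; nearly all actives have a fitted effect of over 70% in size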
# Furin (Homo sapiens), sequence (P09958 whole entry, looked up): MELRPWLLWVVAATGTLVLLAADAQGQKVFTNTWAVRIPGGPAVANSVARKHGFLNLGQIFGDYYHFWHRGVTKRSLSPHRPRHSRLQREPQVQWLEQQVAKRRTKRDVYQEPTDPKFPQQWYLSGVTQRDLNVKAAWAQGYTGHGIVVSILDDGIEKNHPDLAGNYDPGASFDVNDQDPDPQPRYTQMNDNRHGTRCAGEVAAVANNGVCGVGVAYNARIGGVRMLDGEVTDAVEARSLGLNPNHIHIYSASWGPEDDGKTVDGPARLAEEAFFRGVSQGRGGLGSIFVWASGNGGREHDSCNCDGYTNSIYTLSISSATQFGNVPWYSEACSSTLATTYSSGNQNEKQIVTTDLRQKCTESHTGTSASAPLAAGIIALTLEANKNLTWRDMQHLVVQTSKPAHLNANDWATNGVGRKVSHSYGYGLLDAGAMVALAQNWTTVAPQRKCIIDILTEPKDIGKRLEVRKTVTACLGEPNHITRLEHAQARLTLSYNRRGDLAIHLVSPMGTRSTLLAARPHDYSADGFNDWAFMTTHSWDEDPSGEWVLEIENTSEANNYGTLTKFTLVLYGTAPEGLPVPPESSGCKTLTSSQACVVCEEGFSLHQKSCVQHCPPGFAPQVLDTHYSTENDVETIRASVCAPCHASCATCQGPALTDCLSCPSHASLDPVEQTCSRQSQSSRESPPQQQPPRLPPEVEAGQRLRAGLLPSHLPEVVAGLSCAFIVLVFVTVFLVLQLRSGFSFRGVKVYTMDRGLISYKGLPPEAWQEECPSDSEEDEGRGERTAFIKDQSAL
# Summary of the method: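 Counterscreen measures cleavage of 2 microM BOC-RVRR-AMC, below its ~15 microM Km, by 5 nM full-length human furin at pH 7.0 after a 15-min compound preincubation. Inhibition derives from the 15-min fluorescence increase at 37C.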
# [2] = Confirmatory screen GU Rhodamine qHTS for Zika virus inhibitors qHTS (AID 1347157); settings: purified enzyme assay, Rhodamine110 substrate fluorescence, 15 min; series mostly up to 114 µM; also: potency is read from the fitted curve at half-maximal effect; nearly all actives have a fitted effect of over 70% in size
# Summary of the method: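 Compounds, tested up to 114 microM, were incubated for 15 minutes with 25 nM unlinked NS2B-NS3 protease at pH 8.0. Cleavage of 1.5 microM Rhodamine110 substrate was then followed by fluorescence for 15 minutes.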
# [3] = ZIKV-mCherry secondary qHTS for Zika virus inhibitors (AID 1347158); settings: Vero cells, ZIKV-mCherry infection imaging, 48-72 h; series mostly up to 49.2 µM; also: top concentration of the series differs between compounds
# Summary of the method: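 Percent infection is the share of Hoechst-identified Vero nuclei with mCherry signal above 450 RFU (3 SD over negative controls). Cells were infected with recombinant ZIKV-mCherry at MOI 1 after compound addition and imaged 48–72 h later.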
# [4] = test system: Zika virus NS2B-NS3 protease (linked); assay: 384 well plate NINDS AMC confirmatory qHTS for Zika virus inhibitors (AID 1347163); settings: Recombinant NS2B-NS3 protease, Ac-VKTGKR-AMC fluorescence; series mostly up to 100 µM; also: potency is read from the fitted curve at half-maximal effect; nearly all actives have a fitted effect of over 50% in size
# Summary of the method: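 Fluorescence at 355/460 nm was read after 25 minutes of cleavage of 30 microM Ac-VKTGKR-AMC at room temperature, in the dark. Before substrate addition, compounds (up to 1 mM final) sat ~15 minutes with 5, 30 or 60 nM linked protease. Signals were normalized to no-enzyme and no-inhibitor wells.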
# [5] = test system: Zika virus NS2B-NS3 protease (unlinked complex); assay: Primary screen GU Rhodamine qHTS for Zika virus inhibitors: Unlinked NS2B-NS3 protease assay (AID 1347159); settings: Recombinant ZIKV NS2B-NS3 protease, Rhodamine110 substrate fluorescence; series mostly up to 107 µM; also: nearly all actives have a fitted effect of over 60% in size; also: potency is read from the fitted curve at half-maximal effect
# Summary of the method: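 Enzyme 25 nM in Tris-HCl pH 8.0 + 0.01% Tween 20; compounds up to 114 microM, 15 min RT dark; + Rhod110 substrate 1.5 microM; read t0 and 15 min; delta fluorescence → % inhibition → 4-parameter Hill fit.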
# [6] = test system: Zika virus NS2B-NS3 protease (linked construct); assay: Primary screen NINDS Rhodamine qHTS for Zika virus inhibitors (AID 1347160); settings: purified NS2B-NS3 protease, Rhodamine110 substrate fluorescence; series mostly up to 57.1 µM; also: nearly all actives have a fitted effect of over 55% in size
# Summary of the method: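 Enzyme (25 nM, linked NS2B-NS3) was preincubated 15 min with compound in 10 mM Tris-HCl pH 8.0, 0.01% Tween 20. Rhodamine110 substrate (1.5 microM) was then added and fluorescence read at start and after 15 min.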
# [7] = test system: Zika virus NS2B-NS3 protease; assay: Primary screen GU AMC qHTS for Zika virus inhibitors (AID 1347154); settings: Zika NS2B-NS3 unlinked protease, AMC fluorogenic substrate; series mostly up to 54.1 µM; also: nearly all actives have a fitted effect of over 70% in size
# Summary of the method: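 Unlinked Zika NS2B hydrophilic domain–NS3 protease complex at 25 nM in 10 mM Tris-HCl pH 8.0, 0.01% Tween 20, with an AMC peptide substrate. Fluorescence change (340/450 nm) over 15 min at room temperature, normalized to controls, fitted to 4-parameter Hill.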
smiles,measurement,setting,value
Oc1cccc(-c2c3nc(c(-c4cccc(O)c4)c4ccc([nH]4)c(-c4cccc(O)c4)c4nc(c(-c5cccc(O)c5)c5ccc2[nH]5)CC4)C=C3)c1,Potency,[1],26.6 µM (active)
same,Potency,Furin (Homo sapiens),inactive
same,Potency,[2],22.4 µM (active)
same,Potency,[3],inactive
same,Potency,[4],3.16 µM (active)
C=C1/C(=C/C=C2\CCC[C@]3(C)[C@@H]([C@H](C)/C=C/[C@@H](C)C(C)C)CC[C@@H]23)C[C@@H](O)C[C@@H]1O,Potency,[2],49.4 µM (active)
same,Potency,[5],31.6 µM (active)
same,Potency,[6],inactive
O=C(Nc1cc(C(F)(F)F)cc(C(F)(F)F)c1)c1cnc(Cl)nc1C(F)(F)F,Potency,[2],24.8 µM (active)
same,Potency,[5],15.8 µM (active)
same,Potency,[6],inactive
Cc1cc(OCCCS(C)(=O)=O)cc(C)c1-c1cccc(COc2ccc3c(c2)OCC3CC(=O)O)c1 (stereo not drawn),Potency,[2],8.79 µM (active)
same,Potency,[5],12.6 µM (active)
same,Potency,[6],inactive
COc1cc(C[C@H]2C(=O)OC[C@@H]2Cc2ccc(OC)c(OC)c2)ccc1O,Potency,[7],inactive
same,Potency,[5],inactive
same,Potency,[6],inactive
COC1C(O)C(OC2CCC3(C)C(CCC45CCC6C7(COC(=O)C7)OC4(O)C6(C)CCC35)C2)OC(C)C1OC1OC(CO)C(OC2OC(CO)C(O)C(O)C2O)C(O)C1O (stereo not drawn),Potency,[5],inactive
same,Potency,[6],inactive
Cc1sc2c(c1C)C(c1ccc(Cl)cc1)=N[C@@H](CC(=O)Nc1ccc(OCCOCCOCCOCCNc3cccc4c3C(=O)N(C3CCC(=O)NC3=O)C4=O)cc1)c1nnc(C)n1-2 (stereo partly drawn),Potency,[5],inactive
CC(C)(C)c1ccc(C(=O)Nc2cc(Cl)c(Br)cc2C(=O)O)cc1,Potency,[5],2.51 µM (active)
COc1cc(/C=C/C(=O)NCCn2c(C(F)(F)F)cc3ccccc32)cc(OC)c1OC,Potency,[5],inactive
same,Potency,[6],inactive
O=C(Nc1ccccc1)c1ccc(Nc2nnc(-c3ccc(O)cc3)c3ccccc23)cc1,Potency,[5],14.1 µM (active)
CCNC1(C(N)=O)CN(c2nc(C)nc3c(-c4ccc(Cl)cc4)c(-c4ccccc4Cl)nn23)C1,Potency,[5],inactive
C=C1C(=O)O[C@@H]2C[C@@]3(C)C[C@@H](O)C[C@H](C)C3=C[C@H]12,Potency,[5],inactive
same,Potency,[6],inactive
O=C(Nc1cccnn1)N1CCN(c2nccc(-c3ccc(F)c(F)c3)n2)CC1,Potency,[5],inactive
same,Potency,[6],inactive
FC(F)(F)c1ccc(/C=C/c2nc(COc3ccc(CCCCn4ccnn4)cc3)co2)cc1,Potency,[5],inactive
same,Potency,[6],inactive
C=C1CC2[C@@]3(C)C=CC(=O)C(C)(C)C3=C(O)C(=O)[C@@]2(C)C2(C(=O)OC)C(=O)C(C)OC(=O)[C@@]12C (stereo partly drawn),Potency,[5],inactive
same,Potency,[6],inactive
C/C=C(/C)C(=O)O[C@H]1[C@H](OC(=O)/C(C)=C\C)[C@@]23C(CC1(C)C)[C@]1(CCC4[C@@]5(C)CC[C@H](O[C@@H]6O[C@H](C(=O)O)[C@@H](O)[C@H](O[C@@H]7O[C@H](CO)[C@H](O)[C@H](O)[C@H]7O[C@@H]7O[C@@H](C)[C@H](O)[C@@H](O)[C@H]7O[C@@H]7OC[C@@H](O)[C@H](O)[C@H]7O)[C@H]6O[C@@H]6O[C@H](CO)[C@H](O)[C@H](O)[C@H]6O)C(C)(C)C5CC[C@@]4(C)[C@]1(C)C[C@H]2O)O[C@H]3O (stereo partly drawn),Potency,[5],3.98 µM (active)
CCOc1cc(C(C)(C)C)ccc1C1=NC(C)(c2ccc(Cl)cc2)C(C)(c2ccc(Cl)cc2)N1C(=O)N1CCN(CCCS(C)(=O)=O)CC1 (stereo not drawn),Potency,[5],inactive
CCCCc1ccc(NS(=O)(=O)c2ccc(F)cc2)cc1,Potency,[5],50.1 µM (active)
C=C1CCC2C(C)(C)CCCC2(C)C1CC/C(C)=C\CO (stereo not drawn),Potency,[5],17.8 µM (active)
CC1(C)C2CCC(CO[C@@H]3O[C@H](CO[C@@H]4OC[C@](O)(CO)[C@H]4O)[C@@H](O)[C@H](O)[C@H]3O)C1C2 (stereo partly drawn),Potency,[5],inactive
same,Potency,[6],inactive
CC(=O)OC1CCC2(C)C(CCC3(C)C2CC=C2C4C(C)C(C)CCC4(C)CCC23C)C1(C)C(=O)O (stereo not drawn),Potency,[5],3.98 µM (active)
CCC(C)C(=O)OC1C(C)C2(O)C(C=C(CO)CC3(O)C(=O)C(C)=CC32)C2C(C)(C)C12OC(=O)C(C)C (stereo not drawn),Potency,[5],inactive
same,Potency,[6],inactive
COc1cc(N(C)CCN(C)C)c(N)cc1Nc1nccc(-c2cn(C)c3ccccc23)n1,Potency,[5],inactive
same,Potency,[6],inactive
O=S(=O)(Cc1ccccc1)Nc1ccc(-c2ccc3c(cnn3-c3ccc(F)cc3)c2)c(C(F)(F)F)c1,Potency,[5],20 µM (active)
CC(C)(O)C1CC(=O)C2(C)C(CCC3(C)C(c4ccoc4)OC(=O)C4OC432)C12CCC(=O)OC2 (stereo not drawn),Potency,[5],inactive
same,Potency,[6],inactive
Fc1ccc(-n2cc(CCCCN3CCC4(CC3)OCc3ccccc34)c3ccccc32)cc1,Potency,[5],inactive
same,Potency,[6],inactive
COc1cc2c(Nc3cc(F)c(Cl)c(Cl)c3)ncnc2cc1OCC1CCCN(C)CCC1,Potency,[5],inactive
same,Potency,[6],inactive
CC(=O)O[C@@H]1C2=C(O)C(=O)[C@](C)(OC(C)=O)C(=O)C2=CO[C@@]12O[C@@H](C)CC[C@H]2OC(C)=O,Potency,[5],inactive
same,Potency,[6],inactive
Cc1ccc(NC(=O)c2ccc(CN3CCNCC3)cc2)cc1Nc1nccc(-c2cccnc2)n1,Potency,[5],inactive
same,Potency,[6],inactive
O=S(=O)(NCc1cccc2ccccc12)c1cc(Cl)c(Oc2cccc(N3CCNCC3)c2)s1,Potency,[5],inactive
same,Potency,[6],inactive
C[C@@H](c1ccc2nccn2c1)n1nnc2ncc(-c3cnn(C)c3)nc21,Potency,[5],inactive
same,Potency,[6],inactive
O=C(C1CCCCC1)N(CCN1CCN(c2ccccc2O)CC1)c1ccccn1,Potency,[5],inactive
same,Potency,[6],inactive
CC1(C)CCC(C)(C)c2cc(C#Cc3ccc(C(=O)O)cc3)ccc21,Potency,[5],1.58 µM (active)
CCn1c(=O)c(-c2ccc(-c3cncs3)cc2Cl)cc2cnc(Nc3ccc(N4CCN(C)CC4)cc3)nc21,Potency,[5],inactive
CCCC(CCC)C(=O)NCc1ccc2c(cnn2-c2ccccc2OC)c1,Potency,[5],inactive
same,Potency,[6],inactive
CC(=O)O[C@H]1[C@H](O)C[C@@]2(C)C(CC[C@]3(C)C2CC=C2C4CC(C)(C)CC[C@]4(C(=O)O)CC[C@]23C)C1(C)C (stereo partly drawn),Potency,[5],7.94 µM (active)
COc1cccc(N2CCN(C3=Nc4c(F)cccc4[C@H](CC(=O)O)N3c3cc(C(F)(F)F)ccc3OC)CC2)c1,Potency,[5],25.1 µM (active)
O=C(Nc1ccccc1C(=O)NC1CCCCNC1=O)c1cc2ccccc2s1 (stereo not drawn),Potency,[5],31.6 µM (active)
same,Potency,[6],inactive
NC(=O)c1nc(Nc2ccccc2)sc1NC(=O)C1CCCCC1,Potency,[5],inactive
same,Potency,[6],inactive
CO[C@H]1[C@@H](O)[C@H](O[C@H]2CC[C@@]3(C)C(CCC4C3CC[C@]35COC6(COC(=O)C6)C3CCC45O)C2)O[C@@H](C)[C@@H]1OC1OC(CO)C(OC2OC(CO)C(O)C(O)C2O)C(O)C1O (stereo partly drawn),Potency,[5],inactive
same,Potency,[6],inactive
